Holding throughout (set-up): species or system human, MV4-11 + K-562 + COLO205 + SK-N-BE2 + OVCAR-8
The test system of one assay is ACVR1B. The following applies: read-out: apparent Kd, n = 1.
A further assay deals with TGFBR2. The following applies: read-out: apparent Kd, n = 1.
In the next assay the test system is CSK. The following applies: read-out: apparent Kd; compound concentrations:100 nM and 1000 nM (sheet 'Samples'); n = 1.
In a further assay the test system is ULK1. The following applies: read-out: apparent Kd, n = 1.
In another assay the test system is CDK9. The settings on record: read-out: apparent Kd, n = 1.
A further assay concerns ICK. The settings on record: read-out: apparent Kd, n = 1.
A further assay concerns TTK. The following applies: read-out: apparent Kd, n = 1.
A further assay deals with PIK3CG. The settings on record: read-out: apparent Kd, n = 1.
The next assay deals with PDGFRB. The settings on record: read-out: apparent Kd, n = 1.
A further assay concerns ROCK1. The settings on record: read-out: apparent Kd, compound concentrations: 100 nM and 1000 nM (sheet 'Samples'), n = 1.
For a further assay, the system named is CDC42BPG. The settings on record: read-out: apparent Kd, n = 1.
The subject of the next assay is FYN. The settings on record: read-out: apparent Kd; compound concentrations: 100 nM and 1000 nM (sheet 'Samples'), CATDS: 1.7018948843541101E-2; n = 1.
For another assay, the system named is LYN. The following applies: read-out: apparent Kd, compound concentrations: 100 nM and 1000 nM (sheet 'Samples'), n = 1.
In another assay the test system is MTOR. The following applies: read-out: apparent Kd, n = 1.
The next assay has as its system AXL. The settings on record: read-out: apparent Kd, compound concentrations: 100 nM and 1000 nM (sheet 'Samples'), n = 1.
Another assay deals with CDC42BPA. The settings on record: read-out: apparent Kd, n = 1.
The test system of another assay is PRKG1. The following applies: read-out: apparent Kd, n = 1.
[1] abbreviates: compound concentrations:100 nM and 1000 nM (sheet 'Samples').

Where two headings read alike, the source gives them in different places.

Turning to `COc1cccc2c(-c3ccncc3)c(-c3ccc(F)cc3)nn12` [GW468513X], the potency estimated from few doses with ACVR1B (compound concentrations: 100 nM and 1000 nM (sheet 'Samples'), CATDS: 0.110012792882782) was 83.3 nM.
Take `CN(c1ccc(NC(=O)NCCN2CCOCC2)cc1)c1ccnc(Nc2ccc(CS(C)(=O)=O)cc2)n1.Cl` [GW830365A]: the potency estimated from few doses in the assay on TGFBR2 (compound concentrations: 100 nM and 1000 nM (sheet 'Samples'), CATDS: 5.51715170179801E-2) is 958 nM.
On to `CC(=O)N[C@@H](Cc1ccc(OP(=O)(O)O)cc1)C(=O)N[C@H]1CCC(=O)N2CCC[C@@H](C(=O)NCc3ccc(Cl)cc3)N2C1=O` [RO0325308-000], for which the potency estimated from few doses is 1550 nM in the assay with CSK and 1610 nM with ULK1 (setting [1]).
In the case of `CN(C)CC(O)COc1ccc(Nc2nccc(-c3cnn4nc(N5CCOCC5)ccc34)n2)cc1` (centres unmarked) [GW767488X], the potency estimated from few doses in the assay on CDK9 (setting [1]) was 534 nM; in the assay with ICK (setting [1]) it was 1720 nM; with TGFBR2 (setting [1]) it was 215 nM; in the assay on TTK (setting [1]), 2040 nM; in the assay with ULK1 (setting [1]), 793 nM.
For `O=C1N=C(NCc2cccs2)O/C1=C\c1ccc2ncccc2c1` [RO4624208-000], the potency estimated from few doses in the assay on PIK3CG (compound concentrations: 100 nM and 1000 nM (sheet 'Samples'), CATDS: 5.5474832594148302E-2) was 936 nM.
As for `c1cnn2ncc(-c3ccnc(Nc4ccc5c(c4)OCCO5)n3)c2c1` [GW806290X], the potency estimated from few doses in the assay on CDK9 (compound concentrations: 100 nM and 1000 nM (sheet 'Samples'), CATDS: 6.9114282023058901E-2) was 99.5 nM; in the assay with ICK (compound concentrations: 100 nM and 1000 nM (sheet 'Samples'), CATDS: 0.106713874587666), 50.6 nM; in the assay on TGFBR2 (compound concentrations: 100 nM and 1000 nM (sheet 'Samples'), CATDS: 6.1295123324086299E-2), 123 nM.
As for `O=C(O)C(F)(F)F.O=c1[nH]ccc2nc(N[C@@H]3CCNC3)nc(Nc3ccc4c(c3)S(=O)(=O)CC4)c12` [GSK2181306A], the potency estimated from few doses in the assay with PDGFRB (compound concentrations: 100 nM and 1000 nM (sheet 'Samples'), CATDS: 8.63750114385467E-3) was 1400 nM; in the assay on PIK3CG (compound concentrations: 100 nM and 1000 nM (sheet 'Samples'), CATDS: 1.1005849922452E-2), 648 nM; in the assay with ROCK1 (CATDS: 8.6334191105918393E-3) it was 1410 nM; in the assay with ULK1 (compound concentrations: 100 nM and 1000 nM (sheet 'Samples'), CATDS: 1.11724420901094E-2), 623 nM.
For `CCn1c(-c2cccnc2O)nc2cnccc21` [SB-736715], the potency estimated from few doses in the assay on ACVR1B (compound concentrations: 100 nM and 1000 nM (sheet 'Samples'), CATDS: 1.8200726561527599E-2) is 889 nM; in the assay with CDC42BPG (compound concentrations: 100 nM and 1000 nM (sheet 'Samples'), CATDS: 1.9794934428915799E-2) it was 767 nM; in the assay with CDK9 (compound concentrations: 100 nM and 1000 nM (sheet 'Samples'), CATDS: 1.2439318728053501E-2) it was 1990 nM; in the assay on FYN, 1010 nM; in the assay with LYN (CATDS: 1.4378257714361201E-2), 1420 nM; in the assay with MTOR (compound concentrations: 100 nM and 1000 nM (sheet 'Samples'), CATDS: 2.4342706030032701E-2) it was 547 nM. In addition, the potency estimated from few doses with PIK3CG (compound concentrations: 100 nM and 1000 nM (sheet 'Samples'), CATDS: 9.1944344631326697E-2) is 91.6 nM; in the assay with TTK (compound concentrations: 100 nM and 1000 nM (sheet 'Samples'), CATDS: 1.5814183064690599E-2), 1160 nM.
Take `NC(=O)c1cc(-c2ccccc2)cc2c(C3CCNCC3)c[nH]c12` [GSK301362A]: in the assay on PDGFRB (setting [1]), the potency estimated from few doses is 1630 nM.
Regarding `O=C(O)C(F)(F)F.O=C(O)C(F)(F)F.O=c1[nH]ccc2nc(N[C@@H]3CCCNC3)nc(Nc3ccc(S(=O)(=O)N4CCOCC4)cc3)c12.O=c1[nH]ccc2nc(N[C@@H]3CCCNC3)nc(Nc3ccc(S(=O)(=O)N4CCOCC4)cc3)c12` [GSK2177277A], the potency estimated from few doses was 251 nM with AXL (CATDS: 1.0312125146775999E-2); 1260 nM in the assay with CDC42BPA (compound concentrations: 100 nM and 1000 nM (sheet 'Samples'), CATDS: 6.6693958930569E-3); 119 nM in the assay on CDC42BPG (compound concentrations: 100 nM and 1000 nM (sheet 'Samples'), CATDS: 1.3688403769646499E-2); 942 nM in the assay on LYN (CATDS: 7.0851480794777598E-3); 18.3 nM in the assay with PDGFRB (compound concentrations: 100 nM and 1000 nM (sheet 'Samples'), CATDS: 3.6594692875912202E-2); 679 nM with PIK3CG (compound concentrations: 100 nM and 1000 nM (sheet 'Samples'), CATDS: 7.6571772064284397E-3). Besides, the potency estimated from few doses in the assay on ROCK1 (CATDS: 7.59809178232565E-3) is 700 nM; with TTK (compound concentrations: 100 nM and 1000 nM (sheet 'Samples'), CATDS: 6.1777236356659101E-3), 1950 nM.
In the case of `COc1cc[nH]c1/C=C1\C(=O)Nc2ccc(F)c(C#CC3(O)CCNCC3)c21.Cl` [RO0282986-001], the potency estimated from few doses in the assay with AXL (CATDS: 1.01827981772752E-2) is 1230 nM; in the assay with CDK9 (compound concentrations: 100 nM and 1000 nM (sheet 'Samples'), CATDS: 1.1942255869273499E-2) it was 724 nM; in the assay with ICK (compound concentrations: 100 nM and 1000 nM (sheet 'Samples'), CATDS: 1.28060195349982E-2) it was 593 nM; with PDGFRB (compound concentrations: 100 nM and 1000 nM (sheet 'Samples'), CATDS: 1.1337273569473399E-2) it was 850 nM; with TTK (compound concentrations: 100 nM and 1000 nM (sheet 'Samples'), CATDS: 9.4369633718921209E-3), 1690 nM.
For `CC(C)Oc1ccc2c(-c3ccnc(Nc4ccc(N5CCN(C)CC5)cc4)n3)cnn2n1` [GW696155X], in the assay on PDGFRB (setting [1]), the potency estimated from few doses is 2040 nM.
Take `Cl.Cl.NC(CNC(=O)c1cc(Br)c(-c2ccnc3[nH]ccc23)s1)c1ccccc1.NC(CNC(=O)c1cc(Br)c(-c2ccnc3[nH]ccc23)s1)c1ccccc1` (centres unmarked) [GSK1322949A]: the potency estimated from few doses with CDC42BPG (compound concentrations: 100 nM and 1000 nM (sheet 'Samples'), CATDS: 3.2590652290340097E-2) was 1010 nM; in the assay on ICK (compound concentrations: 100 nM and 1000 nM (sheet 'Samples'), CATDS: 2.9774635875568601E-2) it was 1230 nM; in the assay with PRKG1 (compound concentrations: 100 nM and 1000 nM (sheet 'Samples'), CATDS: 7.4482262143184694E-2), 247 nM; with ROCK1 (CATDS: 9.3197598269089799E-2), 181 nM.
On to `CCn1c(-c2nonc2N)nc2c(C#CC(C)(C)O)nc(O[C@@H](CN)c3ccccc3)cc21.O=C(O)C(F)(F)F` [GSK1007102B], for which the potency estimated from few doses was 952 nM in the assay with CDC42BPA (setting [1]), 191 nM with CDC42BPG (setting [1]) and 9.31 nM with PRKG1 (setting [1]).
As for `CC(C)Nc1cc(-c2ccc3c(N)n[nH]c3c2)nc(N)n1` [GSK2221681A], the potency estimated from few doses with ACVR1B (setting [1]) is 803 nM.
On to `COc1ccc(Nc2nccc(-c3ccc(NC(=O)c4cc5cc(F)ccc5[nH]4)cc3)n2)cc1` [GSK1229496A], for which the potency estimated from few doses with ACVR1B (compound concentrations: 100 nM and 1000 nM (sheet 'Samples'), CATDS: 0.38937877773487001) was 643 nM.
For the molecule `O=C(O)C(F)(F)F.O=c1[nH]ccc2nc(N[C@@H]3CCNC3)nc(Nc3cc(Cl)cc(Cl)c3)c12` [GSK2188764A], the potency estimated from few doses in the assay with CDC42BPG (setting [1]) is 556 nM.
In the case of `Cc1cccc(Nc2nc(N[C@H]3CCNC3)ncc2C(N)=O)c1.Cl` [GSK2197149A], the potency estimated from few doses with MTOR (setting [1]) was 532 nM; with PIK3CG (setting [1]) it was 819 nM; in the assay with TGFBR2 (setting [1]), 1870 nM.
With `NCC(NC(=O)c1cc(-c2cn[nH]c2)c(-c2ccnc3[nH]ccc23)s1)c1ccccc1.NCC(NC(=O)c1cc(-c2cn[nH]c2)c(-c2ccnc3[nH]ccc23)s1)c1ccccc1.O=C(O)C(F)(F)F.O=C(O)C(F)(F)F` (centres unmarked) [GSK1325775A], the potency estimated from few doses in the assay on ACVR1B (compound concentrations: 100 nM and 1000 nM (sheet 'Samples'), CATDS: 3.7153250837812998E-2) is 1020 nM; in the assay on CDC42BPA (compound concentrations: 100 nM and 1000 nM (sheet 'Samples'), CATDS: 0.12802177694120001) it was 75.6 nM; in the assay with CDC42BPG (compound concentrations: 100 nM and 1000 nM (sheet 'Samples'), CATDS: 3.6567109546732701E-2) it was 1070 nM; with PRKG1 (compound concentrations: 100 nM and 1000 nM (sheet 'Samples'), CATDS: 5.9396104813121603E-2), 330 nM; in the assay with ROCK1 (CATDS: 0.15957099257621499), 52.4 nM.
On to `CN(C)CCNC(=O)Nc1ccc(N(C)c2ccnc(Nc3ccc(CS(C)(=O)=O)cc3)n2)cc1.Cl` [GW830900A], for which the potency estimated from few doses in the assay on PDGFRB (setting [1]) is 1330 nM; in the assay with TGFBR2 (setting [1]), 1550 nM; in the assay on TTK (setting [1]) it was 2150 nM.
With `CNCC#Cc1c(F)ccc2c1/C(=C/c1[nH]ccc1OC)C(=O)N2.Cl` [RO0281601-001], the potency estimated from few doses with ICK (compound concentrations: 100 nM and 1000 nM (sheet 'Samples'), CATDS: 2.2639550880060699E-2) was 1700 nM.

The values above are taken from PMC11062922 (Nature Chemical Biology, 2023).
